# Results from PubChem BioAssay (NCATS).
# Values joined by “and” are separate entries in the source; they are usually repeats but may differ in a detail not shown here. Identical values can stand only once. Results filed as inconclusive are left out. Where a call stands in place of a potency, no number is given. Active and inactive are the calls of the source. Unless noted, the call rests on the fitted dose curve; in most records, active means well fitted curve in the direction sought with a large enough effect; inconclusive means small, poorly fitted or top-dose-only effect, or another doubt; inactive means no such curve, though single readings can be large; an effect the other way counts as inactive or inconclusive.
# What was measured:
# [1] = target: Calcium and integrin-binding protein 1 (Homo sapiens) (UniProt Q99828); assay: Validation qHTS for Identification of Calcium Integrin Binding protein 1 (CIB1) Competitor (AID 1508618)
# Sequence of Calcium and integrin-binding protein 1 (Homo sapiens) (Q99828 whole entry, looked up): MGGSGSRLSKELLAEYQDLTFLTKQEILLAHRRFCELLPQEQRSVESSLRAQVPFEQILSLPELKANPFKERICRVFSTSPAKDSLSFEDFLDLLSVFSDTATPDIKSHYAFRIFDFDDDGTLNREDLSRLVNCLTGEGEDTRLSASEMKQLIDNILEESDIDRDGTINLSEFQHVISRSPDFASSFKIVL
# Method in brief: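 Displacement of FITC-alphaIIb peptide (100 nM) from CIB1-GST (1 uM) is monitored by polarization in quantitative HTS format; buffer carries 5 mM CaCl2 and 125 mM NaCl at pH 7.4, incubations are at room temperature.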
# [2] = Primary qHTS for small molecule stabilizers of the endoplasmic reticulum resident proteome: Secreted ER Calcium Modulated Protein (SERCaMP) assay (AID 1508630)
# Method in brief: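 The SH-SY5Y reporter protocol was run at 3 concentrations up to 38.3 uM (primary) or 11 concentrations (follow-up): 16 h compound, 100 nM thapsigargin for 4 h, then extracellular luciferase luminescence.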
# Papain (Carica papaya) = Papain (Carica papaya) (UniProt P00784); assay: Primary qHTS assay for inhibitors of the protease papain (AID 1645873);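 further: papain turnover of Z-FR-AMC read as the AMC fluorescence gain over 10 min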; further: potency means the concentration at half of the fitted maximal effect
# Sequence of Papain (Carica papaya) (P00784 whole entry, looked up): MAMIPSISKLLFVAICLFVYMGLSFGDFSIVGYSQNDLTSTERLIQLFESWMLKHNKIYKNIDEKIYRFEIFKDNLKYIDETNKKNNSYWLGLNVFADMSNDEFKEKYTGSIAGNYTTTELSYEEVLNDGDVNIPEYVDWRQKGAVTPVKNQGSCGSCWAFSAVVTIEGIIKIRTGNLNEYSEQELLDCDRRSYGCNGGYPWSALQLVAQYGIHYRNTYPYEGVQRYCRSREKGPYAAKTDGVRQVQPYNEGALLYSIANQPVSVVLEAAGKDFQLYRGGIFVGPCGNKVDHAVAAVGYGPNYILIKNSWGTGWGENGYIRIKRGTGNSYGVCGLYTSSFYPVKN
# [3] = target: Catechol O-methyltransferase (Homo sapiens) (UniProt P21964); assay: Confirmatory Screen for Target Class Profiling of Small Molecule Inhibitors of Methyltransferases (AID 1745852; calls by dose curve; further: potency means the concentration at half of the fitted maximal effect); details: MTase-Glo luminescence, SAH detection, recombinant enzyme; measured here: COMT max response; stronger effect = lower value
# Sequence of Catechol O-methyltransferase (Homo sapiens) (P21964 whole entry, looked up): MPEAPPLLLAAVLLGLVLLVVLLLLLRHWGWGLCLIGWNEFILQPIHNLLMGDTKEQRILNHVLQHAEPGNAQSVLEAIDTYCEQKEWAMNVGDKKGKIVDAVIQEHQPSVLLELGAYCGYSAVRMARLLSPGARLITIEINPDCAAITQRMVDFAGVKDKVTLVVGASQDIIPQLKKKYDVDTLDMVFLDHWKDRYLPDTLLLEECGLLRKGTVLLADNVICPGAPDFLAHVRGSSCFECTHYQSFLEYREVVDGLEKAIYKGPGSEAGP
# [4] = target: Guanidinoacetate N-methyltransferase (Homo sapiens) (UniProt Q14353); assay: as above; details: MTase-Glo luminescence, SAH detection, recombinant enzyme; activity change, negative = inhibition: at 57.3 µM (top of the series)
# [5] = target: Nicotinamide N-methyltransferase (Homo sapiens) (UniProt P40261); assay: as above; details: MTase-Glo luminescence, SAH detection, recombinant enzyme; measured here: NNMT max response; stronger effect = lower value
# Sequence of Nicotinamide N-methyltransferase (Homo sapiens) (P40261 whole entry, looked up): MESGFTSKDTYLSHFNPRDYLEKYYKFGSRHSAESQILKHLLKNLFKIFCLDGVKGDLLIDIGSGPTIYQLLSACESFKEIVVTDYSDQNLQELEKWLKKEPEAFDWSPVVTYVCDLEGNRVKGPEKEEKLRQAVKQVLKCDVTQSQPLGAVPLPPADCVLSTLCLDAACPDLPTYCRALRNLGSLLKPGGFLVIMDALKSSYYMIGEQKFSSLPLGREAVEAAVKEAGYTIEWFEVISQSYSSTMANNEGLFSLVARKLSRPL
# [6] = target: Phenylethanolamine N-methyltransferase (Homo sapiens) (UniProt P11086); assay: as above; details: MTase-Glo luminescence, SAH detection, recombinant enzyme; measured here: PNMT max response; stronger effect = lower value
# Sequence of Phenylethanolamine N-methyltransferase (Homo sapiens) (P11086 whole entry, looked up): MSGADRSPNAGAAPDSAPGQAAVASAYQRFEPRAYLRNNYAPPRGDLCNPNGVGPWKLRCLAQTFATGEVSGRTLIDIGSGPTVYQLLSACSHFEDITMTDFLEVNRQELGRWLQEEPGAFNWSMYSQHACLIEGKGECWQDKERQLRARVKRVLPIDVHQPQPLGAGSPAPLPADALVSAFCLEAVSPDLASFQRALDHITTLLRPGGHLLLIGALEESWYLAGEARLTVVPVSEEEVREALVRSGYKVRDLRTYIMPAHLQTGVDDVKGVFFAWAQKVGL
# [7] = Counterscreen qHTS for small molecule stabilizers of the endoplasmic reticulum resident proteome: GLuc-NoTag assay (AID 1508627); further: potency means the concentration at half of the fitted maximal effect;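 on activity change, negative = inhibition: SH-SY5Y cells given compound then 100 nM thapsigargin to empty ER calcium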
# Method in brief: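 Counterscreen line: SH-SY5Y-GLuc-NoTag cells, treated with compound 19 hr before a 4 hr, 100 nM thapsigargin calcium depletion. Secreted Gaussia luciferase in the medium was measured by luminescence after coelenterazine was added (0.07x final), with cells unlysed.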
# [8] = Confirmatory qHTS for small molecule stabilizers of the endoplasmic reticulum resident proteome: Secreted ER Calcium Modulated Protein (SERCaMP) assay (AID 1508628); further: nearly all actives have a fitted effect of over 40% in size; further: potency means the concentration at half of the fitted maximal effect
# Method in brief: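 GLuc-SERCaMP-expressing SH-SY5Y cells, pretreated 16 h with compound, are challenged with thapsigargin to empty ER calcium stores; after 4 h, coelenterazine is added directly to the medium and luminescence is imaged.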
# [9] = Cell Viability qHTS for small molecule stabilizers of the endoplasmic reticulum resident proteome (AID 1508629); details: cell viability counter-screen, 100 nM thapsigargin for final 4 h;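 further: compound exposure about 46 h in total before the viability read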; further: potency means the concentration at half of the fitted maximal effect;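 on max response: human SH-SY5Y neuroblastoma cells carrying the GLuc-SERCaMP reporter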
# [10] = target: Rap guanine nucleotide exchange factor 3 (Homo sapiens) (UniProt O95398); assay: Confirmatory qHTS for antagonist of cAMP-regulated guanine nucleotide exchange factor 3 (EPAC1) (AID 1645880); further: nearly all actives have a fitted effect of over 55% in size
# Sequence of Rap guanine nucleotide exchange factor 3 (Homo sapiens) (O95398 whole entry, looked up): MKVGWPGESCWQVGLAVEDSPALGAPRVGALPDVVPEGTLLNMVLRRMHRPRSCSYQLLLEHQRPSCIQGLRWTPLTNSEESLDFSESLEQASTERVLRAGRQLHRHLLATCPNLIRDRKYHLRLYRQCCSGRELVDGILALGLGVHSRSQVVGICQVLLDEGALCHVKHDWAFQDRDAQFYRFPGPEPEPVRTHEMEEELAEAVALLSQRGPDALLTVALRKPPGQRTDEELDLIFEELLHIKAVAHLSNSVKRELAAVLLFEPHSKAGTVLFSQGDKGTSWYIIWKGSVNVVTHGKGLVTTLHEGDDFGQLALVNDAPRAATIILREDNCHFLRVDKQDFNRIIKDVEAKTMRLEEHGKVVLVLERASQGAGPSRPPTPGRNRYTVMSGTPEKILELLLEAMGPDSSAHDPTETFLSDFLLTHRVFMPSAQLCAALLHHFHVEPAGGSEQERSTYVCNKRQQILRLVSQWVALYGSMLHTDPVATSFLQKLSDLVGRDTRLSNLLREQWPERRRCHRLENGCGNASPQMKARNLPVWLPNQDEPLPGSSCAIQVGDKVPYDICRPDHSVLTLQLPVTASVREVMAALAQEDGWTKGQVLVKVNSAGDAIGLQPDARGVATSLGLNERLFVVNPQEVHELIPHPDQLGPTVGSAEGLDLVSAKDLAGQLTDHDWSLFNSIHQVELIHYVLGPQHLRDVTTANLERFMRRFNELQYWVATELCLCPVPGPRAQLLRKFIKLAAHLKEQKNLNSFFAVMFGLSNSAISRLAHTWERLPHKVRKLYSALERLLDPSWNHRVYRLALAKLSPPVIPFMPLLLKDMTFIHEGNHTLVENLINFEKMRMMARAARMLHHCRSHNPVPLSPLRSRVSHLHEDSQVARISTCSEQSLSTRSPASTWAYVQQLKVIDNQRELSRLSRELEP
# Method in brief: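 Released BODIPY-GDP fluoresces less than Rap1-bound BODIPY-GDP; the signal is followed at 480/540 nm at 5-min intervals over 30 min, after 5 min at room temperature. Reactions contain 100 nM EPAC1, 250 nM RAP1B-BODIPY-GDP and 50 uM GDP; results are normalized to ATA and DMSO.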
# [11] = target: Rap guanine nucleotide exchange factor 3 (Homo sapiens) (UniProt O95398); assay: Confirmatory qHTS for agonist of cAMP-regulated guanine nucleotide exchange factor 3 (EPAC1) (AID 1645881);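 further: EPAC1 catalysed release of BODIPY-GDP from Rap1B seen as fluorescence loss; nearly all actives have a fitted effect of over 75% in size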
# [12] = target: Rap guanine nucleotide exchange factor 4 (Homo sapiens) (UniProt Q8WZA2); assay: Confirmatory qHTS for agonist of cAMP-regulated guanine nucleotide exchange factor 4 (EPAC2) (AID 1645884);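 further: nucleotide exchange releases bodipy-GDP from Rap1 and this lowers its fluorescence; nearly all actives have a fitted effect of over 65% in size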
# Sequence of Rap guanine nucleotide exchange factor 4 (Homo sapiens) (Q8WZA2 whole entry, looked up, the tested form may be a part): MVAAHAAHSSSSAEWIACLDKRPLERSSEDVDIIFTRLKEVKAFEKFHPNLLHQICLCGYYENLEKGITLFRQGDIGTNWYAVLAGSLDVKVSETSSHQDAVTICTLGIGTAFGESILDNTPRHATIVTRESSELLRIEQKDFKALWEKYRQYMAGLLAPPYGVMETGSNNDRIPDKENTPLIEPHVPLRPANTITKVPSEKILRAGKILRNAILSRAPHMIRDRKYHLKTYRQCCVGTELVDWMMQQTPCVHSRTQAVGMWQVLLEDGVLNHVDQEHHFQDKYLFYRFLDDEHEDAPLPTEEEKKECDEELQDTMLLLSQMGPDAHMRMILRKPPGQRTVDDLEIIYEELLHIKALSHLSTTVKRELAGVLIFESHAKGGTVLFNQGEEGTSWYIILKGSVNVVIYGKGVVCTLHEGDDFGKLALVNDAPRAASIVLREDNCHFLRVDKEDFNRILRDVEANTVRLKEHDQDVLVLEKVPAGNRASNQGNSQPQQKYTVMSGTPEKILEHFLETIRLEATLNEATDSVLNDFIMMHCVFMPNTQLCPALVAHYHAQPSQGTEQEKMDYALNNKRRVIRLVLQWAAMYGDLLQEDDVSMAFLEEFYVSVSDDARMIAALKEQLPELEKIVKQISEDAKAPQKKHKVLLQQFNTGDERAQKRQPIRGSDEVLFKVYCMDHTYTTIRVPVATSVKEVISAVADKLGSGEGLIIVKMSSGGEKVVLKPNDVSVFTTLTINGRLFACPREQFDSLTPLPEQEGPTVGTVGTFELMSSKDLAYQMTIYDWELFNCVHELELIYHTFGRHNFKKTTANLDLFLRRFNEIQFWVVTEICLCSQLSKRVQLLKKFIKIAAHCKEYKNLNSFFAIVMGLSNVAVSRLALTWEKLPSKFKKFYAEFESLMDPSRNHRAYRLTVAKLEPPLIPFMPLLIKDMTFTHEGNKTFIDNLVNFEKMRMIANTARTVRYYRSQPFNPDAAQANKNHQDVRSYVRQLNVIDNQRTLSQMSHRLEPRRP
# [13] = target: Rap guanine nucleotide exchange factor 4 (Homo sapiens) (UniProt Q8WZA2); assay: Confirmatory qHTS for antagonist of cAMP-regulated guanine nucleotide exchange factor 4 (EPAC2) (AID 1645885); further: potency means the concentration at half of the fitted maximal effect; nearly all actives have a fitted effect of over 25% in size
# [14] = Primary qHTS for inhibitors of nuclear receptor binding SET domain protein 2 (NSD2) in an RCH-ACV wild type WT cells (2C) (AID 1645877); further: nearly all actives have a fitted effect of over 70% in size
# [15] = target: Rap guanine nucleotide exchange factor 3 (Homo sapiens) (UniProt O95398); assay: Counterscreen qHTS for antagonist of cAMP-regulated guanine nucleotide exchange factor 3 (EPAC1) (AID 1645888)
# Method in brief: (§1)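 Rap1B-BODIPY-GDP 250 nM + GDP 50 uM; cpds 7-pt, final 9.74 nM–152 uM (activator mode) or from 7.32 nM upwards (inhibitor mode); RT; FI 480/540 nm at 5 and 30 min, then ± cAMP, reread.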
# [16] = target: Rap guanine nucleotide exchange factor 3 (Homo sapiens) (UniProt O95398); assay: Counterscreen qHTS for agonist of cAMP-regulated guanine nucleotide exchange factor 3 (EPAC1) (AID 1645889); further: nearly all actives have a fitted effect of over 40% in size
# Method in brief: as §1
compound,measurement,setting,value
CC[C@@H]1Cc2cc(O)ccc2C2=C1c1ccc(O)cc1C[C@H]2CC,Potency,[1],inactive
same,Potency,[2],inactive
same,Potency,Papain (Carica papaya),5.01 µM (active)
same,activity,[3],9.67%
same,Potency,[4],43.2 µM (active)
same,activity,[5],-26.8%
same,activity,[6],-50.4%
C=CCN1CCc2c(cc(O)c(O)c2Cl)C(c2ccccc2)C1 (configuration not stated),Potency,[1],inactive
same,Potency,[2],inactive
same,Potency,Papain (Carica papaya),inactive
same,activity,[3],72.4%
same,"activity change, negative = inhibition",[4],5.83%
same,activity,[5],-9.01%
same,activity,[6],8.41%
COC(=O)C(C)(N)Cc1ccc(O)cc1 (configuration not stated),Potency,[1],inactive
same,Potency,Papain (Carica papaya),inactive
CCCc1c(-c2ccc(O)cc2)nn(-c2ccc(O)cc2)c1-c1ccc(O)cc1,Potency,[1],inactive
same,Potency,[2],inactive
same,Potency,Papain (Carica papaya),inactive
same,activity,[3],-7.84%
same,Potency,[4],43.2 µM (active)
same,activity,[5],-57.1%
same,activity,[6],-22%
Cc1nc(N=Nc2ccc(C(=O)O)cc2)c(COP(=O)(O)O)c(C=O)c1O,Potency,[1],inactive
same,Potency,[2],inactive
same,Potency,Papain (Carica papaya),inactive
CC1=C(C(=O)O)N2C(=O)[C@@H](NC(=O)C(N)C3=CCC=CC3)[C@H]2SC1 (some centres not stated),Potency,[1],inactive
same,Potency,Papain (Carica papaya),inactive
CN(CC[C@@H](Oc1ccc(C(F)(F)F)cc1)c1ccccc1)CC(=O)O,Potency,[1],inactive
same,Potency,[2],inactive
same,Potency,Papain (Carica papaya),inactive
CC(=O)C(C)=O,Potency,[1],inactive
same,Potency,Papain (Carica papaya),inactive
COc1cc2c(CCNC(C)=O)c[nH]c2cc1O,Potency,[1],inactive
same,Potency,Papain (Carica papaya),inactive
C=CCNc1ncnc2ccc(Br)cc12,Potency,[1],inactive
same,Potency,Papain (Carica papaya),inactive
N=C(N)c1ccccc1,Potency,[1],inactive
same,Potency,Papain (Carica papaya),inactive
N[C@H](C(=O)O)[C@H](Cc1ccccc1)C(=O)O,Potency,[1],inactive
same,Potency,Papain (Carica papaya),inactive
NC1(C(=O)O)CC1,Potency,[1],inactive
same,Potency,Papain (Carica papaya),inactive
N=C(N)c1ccc(N)cc1,Potency,[1],inactive
same,Potency,Papain (Carica papaya),inactive
CCOC(=O)C12CC1/C(=N/O)c1ccccc1O2 (configuration not stated),Potency,[1],inactive
same,Potency,Papain (Carica papaya),inactive
O=C(O)c1cc(=O)cc(C(=O)O)[nH]1,Potency,[1],inactive
same,Potency,Papain (Carica papaya),inactive
C#CC(N)CCC(=O)O (configuration not stated),Potency,[1],inactive
same,Potency,Papain (Carica papaya),inactive
CCc1ccc2c(-c3cccc(Cl)c3)nc(=O)n(CC)c2n1,Potency,[1],inactive
same,Potency,Papain (Carica papaya),inactive
C[C@](Cc1ccc(O)c(O)c1)(NN)C(=O)O,Potency,[1],inactive
same,Potency,Papain (Carica papaya),inactive
same,activity,[3],156%
same,"activity change, negative = inhibition",[4],0.684%
same,activity,[5],-8.36%
same,activity,[6],2.39%
CCCCCCCCCC(=O)NC(CN1CCOCC1)[C@H](O)c1ccccc1 (some centres not stated),Potency,[1],inactive
same,Potency,Papain (Carica papaya),inactive
Brc1c(Br)c(Br)c2[nH]cnc2c1Br,Potency,[1],inactive
same,Potency,Papain (Carica papaya),inactive
same,activity,[3],-26.1%
same,Potency,[4],27.3 µM (active)
same,activity,[5],-40.5%
same,activity,[6],-39.7%
CCCCS(=N)(=O)CC[C@H](N)C(=O)O (some centres not stated),Potency,[1],inactive
same,Potency,Papain (Carica papaya),inactive
CCN(c1nc(N)c(C(=O)N=C(N)N)nc1Cl)C(C)C,Potency,[1],inactive
same,Potency,Papain (Carica papaya),inactive
CCCCCCCC/C=C\CCCCCCCC(=O)NCCc1ccc(O)c(O)c1,Potency,[7],inactive
same,Potency,[8],5.01 µM (active)
same,Potency,[9],3.98 µM (active) and 7.08 µM (active)
same,Potency,Papain (Carica papaya),inactive
NCCCCN,Potency,[1],inactive
same,Potency,Papain (Carica papaya),inactive
O=C(O)/C=C/c1cnc[nH]1,Potency,[1],inactive
same,Potency,Papain (Carica papaya),inactive
C=C1C[C@@]23CC[C@H]4[C@@](C)(CCC[C@@]4(C)C(=O)O)[C@@H]2CC[C@]1(O)C3,Potency,[1],inactive
same,Potency,Papain (Carica papaya),inactive
c1ccc(C(NCCNC(c2ccccc2)c2ccccc2)c2ccccc2)cc1,Potency,[1],inactive
same,Potency,Papain (Carica papaya),inactive
CNc1ncnc2c1ncn2[C@H]1C[C@H](OP(=O)(O)O)[C@@H](COP(=O)(O)O)O1,Potency,[1],inactive
same,Potency,Papain (Carica papaya),inactive
OC[C@H]1O[C@H](n2cnc3c(N[C@H]4CCC[C@@H]4O)ncnc32)[C@H](O)[C@@H]1O,Potency,[1],inactive
same,Potency,Papain (Carica papaya),inactive
O=C1NC(=O)c2cc(Nc3ccccc3)c(Nc3ccccc3)cc21,Potency,[1],inactive
same,Potency,Papain (Carica papaya),inactive
c1ccc(C2CN3CCSC3=N2)cc1 (configuration not stated),Potency,[1],inactive
same,Potency,Papain (Carica papaya),inactive
COc1ccc(CCN(C)CCc2ccc(OC)c(OC)c2)cc1OC,Potency,[7],inactive
same,Potency,[8],inactive
same,max response,[9],1.86% (inactive)
same,Potency,[2],inactive
same,Potency,Papain (Carica papaya),inactive
CCCC(=O)NCCc1c2n(c3ccc(OC)cc13)CCCc1ccccc1-2,Potency,[1],inactive
same,Potency,[10],inactive
same,Potency,[11],inactive
same,Potency,[12],inactive
same,Potency,[13],7.84 µM (active)
CC(N)=NCCCC[C@@H](N)C(=O)O,Potency,[1],inactive
same,Potency,Papain (Carica papaya),inactive
Fc1ccc(CN(C2=NCCN2)c2c(Cl)cccc2Cl)cc1,Potency,[1],inactive
same,Potency,Papain (Carica papaya),inactive
same,activity,[3],-2.41%
same,"activity change, negative = inhibition",[4],6.96%
same,activity,[5],-23.8%
same,activity,[6],-2.64%
NC(Cc1cccc(-c2ccccc2CP(=O)(O)O)c1)C(=O)O (configuration not stated),Potency,[1],inactive
same,Potency,Papain (Carica papaya),inactive
NC(=O)CC[C@H](N)C(=O)O,Potency,[1],inactive
same,Potency,Papain (Carica papaya),inactive
O[Si](CCCN1CCCCC1)(c1ccc(F)cc1)C1CCCCC1 (configuration not stated),Potency,[1],inactive
same,Potency,Papain (Carica papaya),inactive
COc1ccccc1N1CCN(CCN(C(=O)c2ccc(F)cc2)c2ccccn2)CC1,Potency,[1],inactive
same,Potency,Papain (Carica papaya),inactive
O=c1[nH]c2cc(Cl)ccc2c(O)c1-c1ccc(Oc2ccccc2)cc1,Potency,[1],inactive
same,Potency,Papain (Carica papaya),inactive
Oc1ccc(/C=C/c2ccc(/C=C/c3ccc(O)cc3)c(Br)c2)cc1,Potency,[1],inactive
same,Potency,Papain (Carica papaya),inactive
CC[n+]1c(/C=C/C=C2/N(C)c3ccccc3C2(C)C)sc2ccccc21,Potency,[1],inactive
same,Potency,Papain (Carica papaya),inactive
CC(=O)SC1CC2=CC(=O)CC[C@]2(C)C2CC[C@@]3(C)C(CC[C@@]34CCC(=O)O4)C12 (some centres not stated),Potency,[1],inactive
same,Potency,Papain (Carica papaya),inactive
CC1C(=O)N(C)C(=O)c2nc[nH]c21 (configuration not stated),Potency,[1],inactive
same,Potency,Papain (Carica papaya),inactive
N#C/C(=C\c1ccc(O)c(O)c1)C(=O)NCCCNC(=O)/C(C#N)=C/c1ccc(O)c(O)c1,Potency,[7],20 µM (active)
same,activity,[3],-50.9%
same,Potency,[4],4.85 µM (active)
same,activity,[5],-44.4%
same,activity,[6],-72.8%
CCCc1c(OCCCOc2ccc(OCC(=O)O)cc2)ccc(C(C)=O)c1O,Potency,[14],inactive
same,Potency,[11],inactive
same,Potency,[12],inactive
same,Potency,[13],15.6 µM (active)
same,outcome,[15],inactive
same,outcome,[16],inactive
same,activity,[3],14.3%
same,"activity change, negative = inhibition",[4],1.18%
same,activity,[5],-16.7%
same,activity,[6],0.821%
